Results published in PubChem BioAssay (NCI).
Compounds without any hit were thinned out: in the full panel of roughly 83,000, 20% have a hit.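 In brief: 96-well plates, 48 h treatment, single concentration, percent growth endpoint.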 A number with no mark means an inactive call. Activity calls are given as the source filed them. The calls were made as follows: active = growth percent below 10; inactive = the rest.

What follows are molecules tested on M14 melanoma (assay: NCI-60 one-dose screen, 48 h (100 = growth as untreated, 0 = no growth, -100 = all killed)). Details: 10 µM unless noted.

| Compound | growth |
| --- | --- |
| COc1ccccc1-c1ccc2c(N)c(C(=O)c3ccc4c(c3)OCO4)sc2n1 | 46.6% |
| CC(=O)C1=C(O)C=C2Oc3c(C(=O)/C=C/c4cc(C(F)(F)F)cc(C(F)(F)F)c4)c(O)c(C)c(O)c3[C@]2(C)C1=O | -59.1% (active) |
| CC/C=C\C[C@H](O)C/C=C1/C(=O)C=C[C@@H]1C/C=C\CCCC(=O)NC(C)C | 7.13% (active) |
| COc1ccc(C(=O)c2sc3nc4c(cc3c2N)CCCC4)cc1OC | 27.7% |
| CS(CCCCN=C=S)=NC(=O)c1c(F)c(F)c(F)c(F)c1F (stereo not drawn) | 62.8% |
| COc1ccc(-c2c(C)noc2-c2ccc(O)cc2O)cc1 | 103% |
| COc1ccc(C(=O)c2sc3nc(-c4ccccc4OC)ccc3c2N)cc1OC | 50% |
| NC1=CC(=O)C(=O)c2ccccc21 | 68.1% |
| COc1ccc(C(=O)c2sc3nc4c(c(C(F)(F)F)c3c2N)CN(C(C)=O)CC4)cc1OC | 100% |
| COc1cc(C(=O)/C=C/c2c(C)n([O-])c3ccc(C)cc3[n+]2=O)cc(OC)c1OC | 60.1% |
| COc1cc(C2C(C(=O)c3cccs3)=C(O)C(=O)N2CCN2CCOCC2)cc(OC)c1OC (stereo not drawn) | 99.6% |
| COC(=O)C12C3C(=O)N(c4ccc(OC)cc4)C(=O)C3C(c3cn(-c4ccccc4)nc3C)N1[C@H](c1cn(-c3ccccc3)nc1C)[C@@H]1C(=O)N(c3ccc(OC)cc3)C(=O)[C@@H]12 (stereo partly drawn) | 105% |
| COc1cc(C2CC(=O)Nc3c2cnn3Cc2ccco2)cc2c1OCCO2 (stereo not drawn) | 70.5% |
